Experimental data published in PubChem BioAssay (EPA / NIEHS).
Some compounds were tested as several samples or in several runs, with calls that do not always agree. Activity calls are given as the source filed them. The calls were made as follows: active = hit-call score of the fitted dose curve at least 0.9, where 1 is the maximum; inactive = score below 0.9.

Legend:
Conditions in all cases: mRNA level, 48 h; actives raise or lower the signal
[1] = read-out: Cytochrome P450 (CYP1A1), CYP1A1 (gene 1543); experiment: LTEA_HepaRG_CYP1A1: Life Technologies and Expression Analysis (LTEA) Assay for Cytochrome P450 (CYP1A1) using HepaRG (AID 2283454)
Method in brief: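 HepaRG, 48 h post-plating switched to serum-free induction medium; 8-pt conc-response (top 100 uM, half-log, 0.5% DMSO), duplicates, 48 h. Lysis in RLT, TaqMan qRT-PCR for CYP1A1; gain or loss vs DMSO.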

[2] = read-out: Forkhead box O1 (FOXO1), FOXO1 (gene 2308); experiment: LTEA_HepaRG_FOXO1: Life Technologies and Expression Analysis (LTEA) Assay for Forkhead box O1 (FOXO1) using HepaRG (AID 2283456)
Method in brief: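 HepaRG, 48 h exposure, 8-pt half-log series from 100 uM in 0.5% DMSO, duplicates; Fluidigm qRT-PCR mRNA, housekeeping-normalised; bidirectional fit vs DMSO baseline.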

[3] = read-out: Forkhead box O3 (FOXO3), FOXO3 (gene 2309); experiment: LTEA_HepaRG_FOXO3: Life Technologies and Expression Analysis (LTEA) Assay for Forkhead box O3 (FOXO3) using HepaRG (AID 2283459)
Method in brief: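 qRT-PCR readout of FOXO3 transcript, normalized to three housekeeping genes (ACTB, GAPDH, POLR2A); gain or loss fitted against 0.5% DMSO vehicle. HepaRG cells, 48 h chemical exposure, 8-point half-log series, top 100 uM.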

[4] = read-out: ABC Transporter (ABCB1), ABCB1 (gene 5243); experiment: LTEA_HepaRG_ABCB1: Life Technologies and Expression Analysis (LTEA) Assay for ABC Transporter (ABCB1) using HepaRG (AID 2283460)
Method in brief: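 HepaRG, 48 h exposure, 8-pt half-log series from 100 uM, 0.5% DMSO vehicle, duplicates. Readout: ABCB1 transcript by Fluidigm TaqMan qRT-PCR, housekeeping-normalized; bidirectional curve fit vs DMSO baseline.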

[5] = read-out: growth arrest and DNA damage 45 (GADD45B), GADD45B (gene 4616); experiment: LTEA_HepaRG_GADD45B: Life Technologies and Expression Analysis (LTEA) Assay for growth arrest and DNA damage 45 (GADD45B) using HepaRG (AID 2283461)
Method in brief: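 HepaRG, ~100,000 cells/well, 48 h plating; serum-free induction medium; cpd 100 uM top, half-log x8, 0.5% DMSO, duplicate, 48 h; lysis in RLT, RNA isolation, qRT-PCR; norm ACTB/GAPDH/POLR2A; bidirectional fit vs DMSO.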

[6] = read-out: ABC Transporter (ABCC3), ABCC3 (gene 8714); experiment: LTEA_HepaRG_ABCC3: Life Technologies and Expression Analysis (LTEA) Assay for ABC Transporter (ABCC3) using HepaRG (AID 2283462)
Method in brief: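 Human HepaRG, 48 h dosing, 8-pt half-log series from 100 uM, 0.5% DMSO vehicle, duplicates. ABCC3 mRNA by TaqMan qRT-PCR, housekeeping-normalized; bidirectional curve fit vs DMSO.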

[7] = read-out: ABC Transporter (ABCB11), ABCB11 (gene 8647); experiment: LTEA_HepaRG_ABCB11: Life Technologies and Expression Analysis (LTEA) Assay for ABC Transporter (ABCB11) using HepaRG (AID 2283463)
Method in brief: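 HepaRG, 48 h exposure, 8-pt half-log CRC top 100 uM, 0.5% DMSO vehicle, duplicates. Readout: TaqMan qRT-PCR of ABCB11 mRNA, housekeeping-normalized (ACTB/GAPDH/POLR2A). Bidirectional fit vs DMSO baseline.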

[8] = read-out: ABC Transporter (ABCC2), ABCC2 (gene 1244); experiment: LTEA_HepaRG_ABCC2: Life Technologies and Expression Analysis (LTEA) Assay for ABC Transporter (ABCC2) using HepaRG (AID 2283464)
Method in brief: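 HepaRG, 48 h post-plating; serum-free induction medium; cpd 8-pt, 100 uM top, half-log, 0.5% DMSO, duplicate, 48 h. Readout: ABCC2 mRNA by qRT-PCR, norm. ACTB/GAPDH/POLR2A. Bidirectional fit vs DMSO baseline.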

[9] = read-out: ATP-citrate lyase (ACLY), ACLY (gene 47); experiment: LTEA_HepaRG_ACLY: Life Technologies and Expression Analysis (LTEA) Assay for ATP-citrate lyase (ACLY) using HepaRG (AID 2283466)
Method in brief: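 qRT-PCR readout of ACLY transcript after 48 h chemical treatment of HepaRG cells; expression normalized to three housekeeping genes. Eight-point half-log series, highest 100 uM, 0.5% DMSO vehicle. Gain or loss fitted against DMSO baseline.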

[10] = read-out: Peroxisomal acyl-coenzyme A oxidase 1 (ACOX1) gene, ACOX1 (gene 51); experiment: LTEA_HepaRG_ACOX1: Life Technologies and Expression Analysis (LTEA) Assay for Peroxisomal acyl-coenzyme A oxidase 1 (ACOX1) gene using HepaRG (AID 2283467)
Method in brief: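 HepaRG, 48 h chemical exposure, 8-pt half-log series from 100 uM top, 0.5% DMSO vehicle, duplicates. Readout: ACOX1 mRNA by Fluidigm qRT-PCR, housekeeping-normalized; bidirectional fit vs DMSO baseline.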

[11] = read-out: Bcl-2 (BAD) gene, BAD (gene 572); experiment: LTEA_HepaRG_BAD: Life Technologies and Expression Analysis (LTEA) Assay for Bcl-2 (BAD) gene using HepaRG (AID 2283469)
Method in brief: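 HepaRG, 48 h exposure, 8-pt half-log curve from 100 uM in 0.5% DMSO, duplicates. Readout: TaqMan qRT-PCR for BAD mRNA, housekeeping-normalised (ACTB/GAPDH/POLR2A); gain or loss fitted against DMSO baseline.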

[12] = read-out: Bcl-2 (BAX) gene, BAX (gene 581); experiment: LTEA_HepaRG_BAX: Life Technologies and Expression Analysis (LTEA) Assay for Bcl-2 (BAX) gene using HepaRG (AID 2283470)
Method in brief: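 Human HepaRG cells treated in duplicate for 48 h across eight concentrations (max 100 uM, 0.5% DMSO); BAX expression measured by qRT-PCR.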

[13] = read-out: adenosine kinase (ADK) gene, ADK (gene 132); experiment: LTEA_HepaRG_ADK: Life Technologies and Expression Analysis (LTEA) Assay for adenosine kinase (ADK) gene using HepaRG (AID 2283471)
Method in brief: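 HepaRG (human liver), 48 h chemical exposure, 8-pt half-log series, top 100 uM, 0.5% DMSO vehicle. Readout: ADK mRNA by qRT-PCR vs housekeeping genes; bidirectional curve fit relative to DMSO baseline.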

[14] = read-out: Alpha-fetoprotein (AFP) gene, AFP (gene 174); experiment: LTEA_HepaRG_AFP: Life Technologies and Expression Analysis (LTEA) Assay for Alpha-fetoprotein (AFP) gene using HepaRG (AID 2283472)
Method in brief: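 Measures AFP mRNA change in HepaRG after 48 h chemical exposure (8 half-log concentrations, highest 100 uM, 0.5% DMSO). Fold change relative to DMSO, fitted in both directions.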

BCL2L11 (gene 10018) = experiment: LTEA_HepaRG_BCL2L11: Life Technologies and Expression Analysis (LTEA) Assay for Bcl-2 (BCL2L11) gene using HepaRG (AID 2283473)
Method in brief: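 Read-out is BCL2L11 transcript level by qRT-PCR, normalized to three housekeeping genes and fitted bidirectionally against 0.5% DMSO vehicle. HepaRG cells received chemicals for 48 h in serum-free induction medium, 100 uM down in half-log dilutions.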

[15] = read-out: Apolipoprotein A-V (APOA5) gene, APOA5 (gene 116519); experiment: LTEA_HepaRG_APOA5: Life Technologies and Expression Analysis (LTEA) Assay for Apolipoprotein A-V (APOA5) gene using HepaRG (AID 2283474)
Method in brief: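 Readout is APOA5 transcript level by qRT-PCR on Fluidigm dynamic arrays, normalized to three housekeeping genes. HepaRG cultures received chemicals for 48 h at up to 100 uM (half-log steps, 0.5% DMSO), with gain or loss scored relative to DMSO.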

[16] = read-out: Apoptosis regulator Bcl-2 (Homo sapiens) (UniProt P10415); experiment: LTEA_HepaRG_BCL2: Life Technologies and Expression Analysis (LTEA) Assay for Bcl-2 gene using HepaRG (AID 2283475)
Method in brief: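 Each chemical was tested in duplicate on HepaRG cultures held in serum-free induction medium for 48 h, highest concentration 100 uM with half-log dilutions. Transcript levels came from multiplexed qRT-PCR, normalised to housekeeping genes; activity was scored in either direction relative to DMSO.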

[17] = read-out: Bcl-2 (BID) gene, BID (gene 637); experiment: LTEA_HepaRG_BID: Life Technologies and Expression Analysis (LTEA) Assay for Bcl-2 (BID) gene using HepaRG (AID 2283476)
Method in brief: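 Assay used HepaRG hepatic cells treated 48 h in serum-free medium with half-log dilutions from 100 uM. Endpoint: BID mRNA, qRT-PCR, normalized to ACTB/GAPDH/POLR2A.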

Caspase-3 (Homo sapiens) = Caspase-3 (Homo sapiens) (UniProt P42574); experiment: LTEA_HepaRG_CASP3: Life Technologies and Expression Analysis (LTEA) Assay for cysteine-aspartic acid protease (CASP3) using HepaRG (AID 2283477)
Caspase-3 (Homo sapiens), sequence (P42574 whole entry, looked up): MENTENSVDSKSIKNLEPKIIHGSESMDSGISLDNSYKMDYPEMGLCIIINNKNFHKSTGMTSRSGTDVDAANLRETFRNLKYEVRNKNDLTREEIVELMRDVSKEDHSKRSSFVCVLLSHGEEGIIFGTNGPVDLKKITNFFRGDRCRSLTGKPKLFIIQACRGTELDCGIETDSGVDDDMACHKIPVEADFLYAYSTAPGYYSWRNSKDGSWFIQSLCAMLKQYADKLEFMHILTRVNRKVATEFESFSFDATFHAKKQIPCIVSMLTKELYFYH
Method in brief: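 Read-out is CASP3 mRNA level by TaqMan qRT-PCR in human HepaRG cells after 48 h chemical exposure. Eight half-log concentrations topping at 100 uM were tested in 0.5% DMSO; gain or loss was fitted relative to DMSO.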

Measured: AC50

Apoptosis regulator Bcl-2 (Homo sapiens), sequence (P10415 whole entry, looked up): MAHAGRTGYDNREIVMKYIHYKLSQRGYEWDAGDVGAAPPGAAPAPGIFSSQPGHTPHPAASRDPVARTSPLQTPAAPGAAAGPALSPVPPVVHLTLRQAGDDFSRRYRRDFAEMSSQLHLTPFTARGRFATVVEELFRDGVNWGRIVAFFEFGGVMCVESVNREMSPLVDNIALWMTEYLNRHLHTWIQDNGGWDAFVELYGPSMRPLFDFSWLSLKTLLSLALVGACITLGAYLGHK

O=C(O)C(Cl)(Cl)Cl
active: [1] 50 µM
inactive: [1] | [2] | [3] | [4] | [5] | [6] | [7] | [8] | [9] | [10] | [11] | [12] | [13] | [14] | BCL2L11 (gene 10018) | [15] | [16] | [17] | Caspase-3 (Homo sapiens)

CCCCCCCCc1ccc(O)cc1
inactive: all assays above

CN(C)N=O
inactive: all assays above

C=C(C)C(=O)[O][Sn]([CH2]CCC)([CH2]CCC)[CH2]CCC
inactive: [3] | [5] | [9] | [10] | [11] | [13]
active: [1] 2.87 µM | [2] 1.98 µM | [4] 3.08 µM | [6] 3.06 µM | [7] 2.02 µM | [8] 3.35 µM | [12] 92.1 µM | [14] 2.17 µM | BCL2L11 (gene 10018) 88.3 µM | [15] 2.92 µM | [16] 2.07 µM | [17] 1.58 µM | Caspase-3 (Homo sapiens) 5 µM

ClC1(Cl)C2(Cl)C3(Cl)C4(Cl)C(Cl)(Cl)C5(Cl)C3(Cl)C1(Cl)C5(Cl)C24Cl (stereo not given)
active: [1] 23.3 µM | [9] 5.15 µM
inactive: all other assays above

O=[N+]([O-])c1ccc(O)c([N+](=O)[O-])c1
active: [1] 71.5 µM | [3] 28.8 µM | [4] 13.6 µM | [5] 50 µM | [6] 12.4 µM | [7] 12.4 µM | [8] 13.3 µM | [9] 4.2 µM | [10] 13.3 µM | [13] 13.3 µM | [14] 24.2 µM | BCL2L11 (gene 10018) 13.1 µM | [15] 25.3 µM | [16] 12.1 µM | [17] 12.9 µM | Caspase-3 (Homo sapiens) 7 µM
inactive: [2] | [11] | [12]

CC(C)(C)CC(C)(C)c1ccc(O)cc1
active: [1] 81.5 µM | [15] 50 µM | [17] 82.8 µM
inactive: all other assays above

O=C(Nc1ccc2[nH]ccc2c1)c1cc2cc(F)ccc2n1Cc1cccc(F)c1
active: [1] 91.7 µM | [4] 90.3 µM | [7] 38.1 µM | [8] 78.2 µM | [10] 63.1 µM | [12] 19.2 µM | [14] 25.2 µM | BCL2L11 (gene 10018) 12.4 µM | [15] 56.2 µM | [16] 22.7 µM
inactive: [2] | [3] | [5] | [6] | [9] | [11] | [13] | [17] | Caspase-3 (Homo sapiens)

O=C1C2(Cl)C3(Cl)C4(Cl)C(Cl)(Cl)C5(Cl)C3(Cl)C1(Cl)C5(Cl)C24Cl (stereo not given)
inactive: [1] | [7] | [11] | [13] | BCL2L11 (gene 10018) | [15] | [17]
active: [2] 93.5 µM | [3] 93.2 µM | [4] 91.8 µM | [5] 93 µM | [6] 92.7 µM | [8] 93.6 µM | [9] 93.1 µM | [10] 0.0893 µM | [12] 87.5 µM | [14] 24.1 µM | [16] 11.1 µM | Caspase-3 (Homo sapiens) 92.3 µM

Cn1sc(Cl)cc1=O
inactive: all assays above

CCN1CCC2(CC1)COc1cc3c(cc12)N(C(=O)c1ccc(-c2ccc(-c4nnc(C)o4)cc2C)cc1)CC3
active: [1] 9.34 µM | [2] 27.7 µM | [3] 17.4 µM | [4] 17.4 µM | [5] 12.5 µM | [6] 71.6 µM | [8] 18.5 µM | [9] 21.5 µM | [10] 30.2 µM | [13] 21.3 µM | [15] 24.6 µM
inactive: [7] | [11] | [12] | [14] | BCL2L11 (gene 10018) | [16] | [17] | Caspase-3 (Homo sapiens)
